Data reported in PubChem BioAssay (NCATS).
Records with an inconclusive call do not appear. Where a call stands in place of a potency, no number is given. Active and inactive are the calls of the source. Unless noted, calls follow the shape of the dose curve; as a rule, active = well fitted curve in the direction sought with a large enough effect; inconclusive = small, poorly fitted or top-dose-only effect, or another doubt; inactive = no such curve, though single readings can be large; an effect the other way counts as inactive or inconclusive.

Key:
[1] = molecular target: Guanine nucleotide-binding protein G(i) subunit alpha-1 (Homo sapiens) (UniProt P63096); assay: qHTS Assay for Inhibitors of RGS12 GoLoco Motif Activity (Green Fluorophore) (AID 879); also: potency is read from the fitted curve at half-maximal effect
How it was run: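 Fluorescence polarization assay: 50 nM Gαi1 with 10 nM FITC-labeled RGS12 GoLoco peptide in 10 mM Tris pH 7.5, 150 mM NaCl, 0.1 mM GDP, 0.05% NP40, 10 min at room temperature with compound.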

[2] = qHTS Assay for Identification of Small Molecule Antagonists for NFkB Signaling Pathway (AID 895; active = well fitted inhibition curve with a large enough effect in the signal ratio, with a control signal flat, not every such curve was filed as active; the % refers to the signal ratio)
How it was run: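 ME-180 NFkB-bla cells (beta-lactamase under NFkB response element), plated overnight, treated with compound then 10 pM TNF alpha (about EC50) for 5 hrs at 37 C. LiveBLAzer FRET read at 460/530 nm emission, 405 nm excitation.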

[3] = qHTS Assay for Identification of Small Molecule Agonists for Thrombopoietin (TPO) Signaling Pathway (AID 917); also: potency is read from the fitted curve at half-maximal effect
How it was run: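 Murine Ba/F3 cells expressing human TPO receptor and GPIIb-promoter luciferase, IL-3-starved overnight, given compound plus TPO at 26 pM (EC50). After 24 h at 37 C, 5% CO2, luminescence read.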

[4] = molecular target: Muscarinic acetylcholine receptor M1 (Rattus norvegicus) (UniProt P08482); assay: qHTS Assay for Antagonists of Acetylcholine Muscarinic M1 Receptor: Measurement of IP-One Response (AID 944); also: nearly all actives have a fitted effect of over 75% in size; also: potency is read from the fitted curve at half-maximal effect
How it was run: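 Steps: plate transfected CHO-M1 cells overnight; add test compound, 10 min; add carbachol (200 nM, EC80) in stimulation buffer with LiCl; incubate 30 min; add labelled IP1 tracer and anti-IP1 antibody in lysis buffer; read HTRF after 10 min.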

[5] = molecular target: Pyruvate kinase (Leishmania mexicana) (UniProt Q27686); assay: qHTS Validation Assay for Inhibitors of Leishmania Mexicana Pyruvate Kinase (AID 945); also: potency is read from the fitted curve at half-maximal effect
How it was run: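 Substrate mix (0.5 mM PEP, 0.1 mM ADP, 7 mM MgCl2, 50 mM KCl, pH 7.2 imidazole) received compound by pin tool, then 0.2 nM LmPYK E451W. After 1 h at room temperature, PKLight was added and luminescence measured.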

[6] = molecular target: Pyruvate kinase PKM (Homo sapiens) (UniProt P14618); assay: qHTS Assay for Activators of Human Muscle Pyruvate Kinase (AID 954; active = well fitted curve in the direction sought with a large enough effect, not every such curve was filed as active)
How it was run: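 Luminescence from a luciferase ATP-detection/stop reagent reported PKM2 activity. Reactions contained 0.1 nM purified human enzyme, 0.5 mM PEP, 0.1 mM ADP and 7 mM MgCl2 at pH 7.2, run 1 h at RT.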

[7] = molecular target: Cytochrome P450 3A4 (Homo sapiens) (UniProt P08684); assay: qHTS Assay for Activators of Cytochrome P450 3A4 (AID 885); also: nearly all actives have a fitted effect of over 65% in size
How it was run: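 20nM CYP3A4 + 25uM Luciferin-PPXE (=KM), 200mM KPO4; cpd 10 min RT; NADPH regen, 60 min RT; stop w/ detection buffer, 20 min; luminescence. Normalized to 57 uM ketoconazole.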

[8] = molecular target: Cytochrome P450 2C9 (Homo sapiens) (UniProt P11712); assay: qHTS Assay for Inhibitors and Substrates of Cytochrome P450 2C9 (AID 883); also: nearly all actives have a fitted effect of over 60% in size
How it was run: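 Signal: luciferase luminescence reporting luciferin produced by CYP2C9. Conditions: 10nM enzyme, Luciferin-H 100uM at KM, 25mM KPO4, 37C, 60 min NADPH-driven reaction. Reference: 57uM sulphaphenazole as 100% inhibition.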

[9] = molecular target: Cytochrome P450 2C19 (Homo sapiens) (UniProt P33261); assay: qHTS Assay for Inhibitors and Substrates of Cytochrome P450 2C19 (AID 899); also: nearly all actives have a fitted effect of over 60% in size; also: potency is read from the fitted curve at half-maximal effect
How it was run: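 Signal comes from luciferase acting on luciferin released by CYP2C19-mediated hydroxylation of Luciferin-H EGE, 10uM (KM). Assay mix: 5nM enzyme, 50mM KPO4; 60 min at 37C with NADPH regeneration. Data normalized against 57uM ketoconazole.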

[10] = Confirmation and Secondary Assay for Modulators of Hemoglobin Beta Chain Splicing at IVS2 654 locus (AID 910);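 also: HeLa cells stably carrying EGFP split by mutant beta-globin IVS2-654 intron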
How it was run: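 HeLa cells stably expressing EGFP interrupted by β-globin IVS2-654 intron, seeded overnight in Opti-MEM/2% FCS, then treated 2 days at 37 °C. Restored splicing read as total peak GFP intensity per well by laser scanning cytometry (488 nm excitation, 500–520 nm emission); 500 nM antisense PNA as control.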

[11] = molecular target: Cytochrome P450 2D6 (Homo sapiens) (UniProt P10635); assay: qHTS Assay for Inhibitors and Substrates of Cytochrome P450 2D6 (AID 891); also: nearly all actives have a fitted effect of over 60% in size; also: potency is read from the fitted curve at half-maximal effect
How it was run: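 Human CYP2D6 (5 nM) with 30 uM Luciferin-ME EGE (at Km) in 100 mM KPO4, compound preincubated 10 min, then NADPH regeneration system for 60 min at room temperature. Luciferin read by luminescence; normalized to 1.43 uM quinidine.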

[12] = qHTS Assay for Identification of Small Molecule Antagonists for Thrombopoietin (TPO) Signaling Pathway (AID 918); conditions: TPO-dependent cell signaling reporter, antagonist mode; also: potency is read from the fitted curve at half-maximal effect; nearly all actives have a fitted effect of over 60% in size
How it was run: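 First, Ba/F3 reporter cells expressing human TPO receptor were held overnight without IL-3. Next, compound and 26 pM TPO were added. After 24 hrs incubation at 37 C, luciferase luminescence under the Glycoprotein IIb promoter was recorded.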

Sequence of Pyruvate kinase (Leishmania mexicana) (Q27686 2-499 E452W): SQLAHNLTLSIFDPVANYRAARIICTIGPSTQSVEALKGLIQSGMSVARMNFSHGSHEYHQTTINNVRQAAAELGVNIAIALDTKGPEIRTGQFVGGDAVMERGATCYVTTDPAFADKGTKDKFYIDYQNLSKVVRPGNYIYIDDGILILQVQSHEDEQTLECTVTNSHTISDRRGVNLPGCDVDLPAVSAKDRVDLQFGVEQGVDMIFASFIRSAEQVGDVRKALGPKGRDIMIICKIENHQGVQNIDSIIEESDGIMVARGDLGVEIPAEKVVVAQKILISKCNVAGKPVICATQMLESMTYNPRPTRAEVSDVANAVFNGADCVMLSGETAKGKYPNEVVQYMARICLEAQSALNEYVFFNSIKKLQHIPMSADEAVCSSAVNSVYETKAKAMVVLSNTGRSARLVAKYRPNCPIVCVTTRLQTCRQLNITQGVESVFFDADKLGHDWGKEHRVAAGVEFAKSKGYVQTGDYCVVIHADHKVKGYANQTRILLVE
Sequence of Cytochrome P450 2C19 (Homo sapiens) (P33261 whole entry, looked up): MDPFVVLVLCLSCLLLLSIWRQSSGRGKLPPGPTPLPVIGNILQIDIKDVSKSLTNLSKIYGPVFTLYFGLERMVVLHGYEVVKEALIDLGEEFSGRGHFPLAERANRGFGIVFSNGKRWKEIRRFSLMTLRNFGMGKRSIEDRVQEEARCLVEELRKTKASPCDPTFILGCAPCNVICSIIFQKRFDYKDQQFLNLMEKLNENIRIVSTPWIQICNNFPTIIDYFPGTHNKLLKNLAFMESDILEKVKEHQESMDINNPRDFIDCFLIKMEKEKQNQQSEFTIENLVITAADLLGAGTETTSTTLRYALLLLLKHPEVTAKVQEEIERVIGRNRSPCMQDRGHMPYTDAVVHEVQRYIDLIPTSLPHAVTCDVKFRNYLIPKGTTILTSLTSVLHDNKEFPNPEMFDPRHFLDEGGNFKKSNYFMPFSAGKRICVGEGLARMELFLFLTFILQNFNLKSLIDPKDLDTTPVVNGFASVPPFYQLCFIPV
Sequence of Cytochrome P450 2D6 (Homo sapiens) (P10635 whole entry, looked up): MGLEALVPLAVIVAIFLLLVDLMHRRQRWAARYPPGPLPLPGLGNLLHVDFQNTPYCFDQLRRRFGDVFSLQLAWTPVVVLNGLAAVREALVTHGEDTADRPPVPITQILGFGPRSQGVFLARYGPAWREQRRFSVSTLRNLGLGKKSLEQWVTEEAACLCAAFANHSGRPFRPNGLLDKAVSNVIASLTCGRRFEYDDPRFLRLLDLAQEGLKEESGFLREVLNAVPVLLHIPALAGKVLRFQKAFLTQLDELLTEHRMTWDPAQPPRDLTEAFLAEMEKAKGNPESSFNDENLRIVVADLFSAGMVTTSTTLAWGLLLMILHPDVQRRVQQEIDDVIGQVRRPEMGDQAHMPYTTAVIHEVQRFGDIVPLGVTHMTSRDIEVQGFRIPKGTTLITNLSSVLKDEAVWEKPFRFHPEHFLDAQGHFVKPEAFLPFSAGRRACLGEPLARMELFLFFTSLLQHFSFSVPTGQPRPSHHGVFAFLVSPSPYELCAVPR
Sequence of Muscarinic acetylcholine receptor M1 (Rattus norvegicus) (P08482 whole entry, looked up): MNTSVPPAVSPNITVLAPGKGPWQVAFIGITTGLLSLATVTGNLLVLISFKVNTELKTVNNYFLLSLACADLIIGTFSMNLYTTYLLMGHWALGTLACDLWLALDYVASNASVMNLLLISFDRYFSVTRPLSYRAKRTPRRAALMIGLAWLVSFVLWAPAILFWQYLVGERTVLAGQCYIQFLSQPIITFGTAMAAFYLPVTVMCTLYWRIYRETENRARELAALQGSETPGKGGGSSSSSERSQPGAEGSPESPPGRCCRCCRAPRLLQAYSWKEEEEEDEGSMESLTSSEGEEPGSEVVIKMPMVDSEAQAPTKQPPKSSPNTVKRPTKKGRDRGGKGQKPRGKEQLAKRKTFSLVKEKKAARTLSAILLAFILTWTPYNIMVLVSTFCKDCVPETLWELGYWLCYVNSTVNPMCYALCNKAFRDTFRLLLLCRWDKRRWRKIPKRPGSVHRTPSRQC
Sequence of Cytochrome P450 3A4 (Homo sapiens) (P08684 whole entry, looked up): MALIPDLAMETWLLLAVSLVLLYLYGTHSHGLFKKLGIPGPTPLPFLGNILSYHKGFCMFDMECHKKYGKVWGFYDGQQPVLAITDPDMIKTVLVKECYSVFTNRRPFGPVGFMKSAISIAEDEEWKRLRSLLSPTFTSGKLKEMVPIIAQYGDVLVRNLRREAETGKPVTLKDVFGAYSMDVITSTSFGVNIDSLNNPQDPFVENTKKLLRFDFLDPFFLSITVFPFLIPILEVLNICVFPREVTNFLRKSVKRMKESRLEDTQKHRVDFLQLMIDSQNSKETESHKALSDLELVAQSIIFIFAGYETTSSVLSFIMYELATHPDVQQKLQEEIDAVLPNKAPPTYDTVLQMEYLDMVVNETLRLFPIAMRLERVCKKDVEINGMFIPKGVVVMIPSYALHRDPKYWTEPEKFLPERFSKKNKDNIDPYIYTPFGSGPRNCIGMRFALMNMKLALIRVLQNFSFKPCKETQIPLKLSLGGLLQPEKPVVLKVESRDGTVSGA
Sequence of Guanine nucleotide-binding protein G(i) subunit alpha-1 (Homo sapiens) (P63096 whole entry, looked up): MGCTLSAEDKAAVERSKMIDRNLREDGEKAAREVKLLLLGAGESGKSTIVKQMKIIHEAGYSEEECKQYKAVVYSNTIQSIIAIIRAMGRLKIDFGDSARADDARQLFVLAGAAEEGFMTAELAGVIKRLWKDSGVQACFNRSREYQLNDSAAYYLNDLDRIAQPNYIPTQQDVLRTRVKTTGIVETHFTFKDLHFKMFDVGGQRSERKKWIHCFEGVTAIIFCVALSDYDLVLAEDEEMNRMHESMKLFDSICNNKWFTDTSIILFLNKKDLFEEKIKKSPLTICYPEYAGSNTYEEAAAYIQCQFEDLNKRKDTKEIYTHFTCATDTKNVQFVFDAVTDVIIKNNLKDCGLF
Sequence of Pyruvate kinase PKM (Homo sapiens) (P14618 whole entry, looked up): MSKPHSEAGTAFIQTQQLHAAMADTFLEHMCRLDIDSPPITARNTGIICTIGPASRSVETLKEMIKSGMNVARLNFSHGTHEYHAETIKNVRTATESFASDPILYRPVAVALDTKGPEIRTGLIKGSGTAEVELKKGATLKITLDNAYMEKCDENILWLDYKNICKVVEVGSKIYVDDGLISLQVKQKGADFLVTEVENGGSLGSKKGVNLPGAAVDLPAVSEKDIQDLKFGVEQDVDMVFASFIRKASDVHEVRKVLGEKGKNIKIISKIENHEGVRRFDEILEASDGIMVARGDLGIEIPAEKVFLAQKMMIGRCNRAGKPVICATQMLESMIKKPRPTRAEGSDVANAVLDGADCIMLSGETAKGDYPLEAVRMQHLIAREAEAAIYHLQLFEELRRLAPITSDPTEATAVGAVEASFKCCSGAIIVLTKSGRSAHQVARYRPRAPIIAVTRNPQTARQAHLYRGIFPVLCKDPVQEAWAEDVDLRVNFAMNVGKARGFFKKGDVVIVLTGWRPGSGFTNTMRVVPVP
Sequence of Cytochrome P450 2C9 (Homo sapiens) (P11712 whole entry, looked up): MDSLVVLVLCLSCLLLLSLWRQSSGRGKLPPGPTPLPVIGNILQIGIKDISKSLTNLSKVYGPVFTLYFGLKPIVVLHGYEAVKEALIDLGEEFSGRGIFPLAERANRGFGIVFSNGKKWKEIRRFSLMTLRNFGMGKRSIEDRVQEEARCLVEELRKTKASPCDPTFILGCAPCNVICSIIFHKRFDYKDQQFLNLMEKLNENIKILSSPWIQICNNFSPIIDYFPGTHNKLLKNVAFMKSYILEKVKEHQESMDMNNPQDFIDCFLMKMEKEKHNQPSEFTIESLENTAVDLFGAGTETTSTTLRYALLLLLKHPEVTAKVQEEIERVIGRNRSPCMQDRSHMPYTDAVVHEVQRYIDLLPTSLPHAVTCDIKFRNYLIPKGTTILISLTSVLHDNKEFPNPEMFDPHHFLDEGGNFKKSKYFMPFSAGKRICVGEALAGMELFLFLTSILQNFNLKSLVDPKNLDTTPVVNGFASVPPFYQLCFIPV

C[C@@H]1[C@@H]2Cc3ccc(O)cc3[C@@]1(C)CCN2CC1CC1
Potency [1]: inactive | Potency [2]: inactive | Potency [3]: inactive | Potency [4]: 15.8 µM (active) | Potency [5]: inactive | outcome [6]: inactive

Clc1ccc(N2C[C@H]3CC[C@@H](C2)N3)nn1
Potency [1]: inactive | Potency [2]: inactive | Potency [3]: inactive | Potency [5]: inactive | outcome [6]: inactive

CC(C)NP(=O)(NC(C)C)OP(=O)(NC(C)C)NC(C)C
Potency [1]: inactive | Potency [2]: inactive | Potency [3]: inactive | Potency [4]: inactive | Potency [5]: inactive | outcome [6]: inactive

CP(=O)(O)C1=CCNCC1
Potency [1]: inactive | outcome [7]: inactive | Potency [3]: inactive | Potency [4]: inactive | Potency [5]: inactive | outcome [6]: inactive

CCCN(CCC)C1Cc2cc(OC)c(OC)cc2C1
Potency [1]: inactive | Potency [8]: inactive | Potency [2]: inactive | Potency [3]: inactive | Potency [4]: 2.51 µM (active) | Potency [5]: inactive | outcome [6]: inactive

N[C@@H](Cn1oc(=O)[nH]c1=O)C(=O)O
Potency [1]: inactive | outcome [7]: inactive | Potency [3]: inactive | Potency [4]: inactive | Potency [5]: inactive | outcome [6]: inactive

NCCc1ccc(S(=O)(=O)F)cc1
Potency [1]: inactive | Potency [2]: inactive | Potency [3]: inactive | Potency [4]: inactive | Potency [5]: inactive | outcome [6]: inactive

CCC1(C)CC(=O)NC(=O)C1
Potency [9]: inactive

NC(N)=NOCC[C@H](N)C(=O)O
Potency [1]: inactive | Potency [3]: inactive | Potency [4]: inactive | Potency [5]: inactive | outcome [6]: inactive

CC(=O)NBr
Potency [1]: inactive | Potency [3]: inactive | Potency [4]: inactive | Potency [5]: inactive | outcome [6]: inactive

C[CH2][Hg][S]c1ccccc1C(=O)O
outcome [10]: inactive

CCC(=O)O[C@@](Cc1ccccc1)(c1ccccc1)[C@@H](C)CN(C)C
outcome [7]: inactive | Potency [11]: 7.94 µM (active)

OC1CCCCC1N1CCC(c2ccccc2)CC1 (stereo not drawn)
outcome [10]: inactive

C=CCN1CC[C@]23c4c5ccc(O)c4O[C@H]2/C(=N/NC(=O)c2ccccc2)CC[C@@]3(O)[C@H]1C5
outcome [7]: inactive

Cc1sc2ccccc2c1CC1=NCCN1
Potency [1]: inactive | Potency [3]: inactive | Potency [4]: inactive | Potency [5]: inactive | outcome [6]: inactive

CN(N=O)c1cc(O)ccc1O
Potency [4]: inactive | Potency [5]: inactive

[N-]=[N+]=CC(=O)OCC(N)C(=O)O (stereo not drawn)
outcome [10]: inactive

CCN(CCCl)Cc1ccccc1Br
Potency [1]: inactive | Potency [3]: inactive | Potency [5]: inactive | outcome [6]: inactive

O=C(O)c1cc[c]([Hg][Cl])cc1
Potency [1]: 25.1 µM (active) | Potency [2]: inactive | Potency [4]: inactive | Potency [5]: 3.98 µM (active) | outcome [6]: inactive

CCCN1CCc2cc(O)cc3c2[C@H]1Cc1ccc(O)c(O)c1-3
Potency [12]: 10 µM (active) | Potency [5]: inactive | outcome [6]: inactive

C[N+](C)(C)CC#CCOC(=O)Nc1cccc(Cl)c1
Potency [1]: inactive | Potency [3]: inactive | Potency [4]: inactive | Potency [5]: inactive | outcome [6]: inactive

c1ccc2c(N3CCNCC3)cccc2c1
Potency [1]: inactive | Potency [3]: inactive | Potency [5]: inactive | outcome [6]: inactive

CCCN(CCC)CCc1ccc(O)c(O)c1
Potency [1]: inactive | Potency [3]: inactive | Potency [4]: inactive | Potency [5]: inactive | outcome [6]: inactive

C[C@H](N)CN1CCc2ccc(Br)cc21
Potency [1]: inactive | Potency [3]: inactive | Potency [5]: inactive | outcome [6]: inactive

COc1ccc2c(c1)c(CCN1CCOCC1)c(C)n2C(=O)c1cccc(Cl)c1Cl
outcome [7]: inactive

COc1ccc(OC)c(C(O)C(C)N)c1 (stereo not drawn)
outcome [10]: inactive

NC(Cc1ccc(N(CCCl)CCCl)cc1)C(=O)O (stereo not drawn)
outcome [7]: inactive | outcome [10]: inactive

CCCC(C)C1(CC)C(=O)NC(=O)NC1=O (stereo not drawn)
outcome [10]: inactive

C[C@@H]1O[C@H](C[N+](C)(C)C)CS1
Potency [1]: inactive | Potency [4]: inactive | Potency [5]: inactive | outcome [6]: inactive

CC(N)Cc1ccc(O)cc1 (stereo not drawn)
outcome [10]: inactive

Cc1cc(C)cc(C(=O)OC2C[C@H]3CC[C@@H](C2)N3C)c1 (stereo partly drawn)
Potency [11]: 0.251 µM (active)

O=c1ccc2[nH]cc(C3=CCNCC3)c2[nH]1
Potency [11]: 2.51 µM (active) | Potency [9]: 0.126 µM (active)

COc1ccc2[nH]cc(CCN)c2c1
Potency [1]: inactive | outcome [10]: inactive | Potency [3]: inactive | Potency [4]: inactive | Potency [5]: inactive | outcome [6]: inactive

CN1CCc2cccc(Cl)c2CC1
Potency [1]: inactive | Potency [3]: inactive | Potency [5]: inactive | outcome [6]: inactive

C[C@@H](CO)NC(=O)[C@@H]1C=C2c3cccc4[nH]cc(c34)C[C@H]2N(C)C1
outcome [7]: inactive

CN(N=O)c1ccc(O)c(O)c1
Potency [8]: inactive | Potency [11]: inactive | Potency [9]: inactive | Potency [3]: inactive | Potency [4]: inactive | Potency [5]: inactive

c1ccc2cc(CC3=NCCN3)ccc2c1
Potency [1]: inactive | Potency [3]: inactive | Potency [5]: inactive | outcome [6]: inactive

Clc1ccc(Cl)cc1
outcome [10]: inactive

CCCn1c(C)c(C(=O)c2ccc3ccccc3c2)c2ccccc21
Potency [1]: inactive | Potency [9]: 7.94 µM (active) | Potency [3]: 10 µM (active) | Potency [4]: inactive | Potency [5]: inactive | outcome [6]: inactive

C=CCC1(C(C)CCC)C(=O)N=C(S)NC1=O (stereo not drawn)
outcome [7]: inactive | outcome [10]: inactive

ClC1C(Cl)C(Cl)C(Cl)C(Cl)C1Cl (stereo not drawn)
outcome [10]: inactive

CN1C2CCC1CC(OC(c1ccccc1)c1ccccc1N)C2 (stereo not drawn)
outcome [10]: inactive

CN1CCc2cc(O)cc3c2[C@H]1Cc1ccc(O)c(O)c1-3
Potency [12]: 10 µM (active) | Potency [5]: inactive
